Source: PubChem BioAssay (Sanford-Burnham Center for Chemical Genomics)
CYP2C9 inh: human CYP2C9 inhibition. 96,000 compounds, 20% hits. inhibition, % at 5 µM. CYP2C9 Supersomes, luciferin-H conversion, luminescence. AID 777. P11712;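 active = blocking of liver enzyme CYP2C9 beyond about 50% at 5 µM, limit read from the data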
Target sequence (P11712 whole entry, looked up): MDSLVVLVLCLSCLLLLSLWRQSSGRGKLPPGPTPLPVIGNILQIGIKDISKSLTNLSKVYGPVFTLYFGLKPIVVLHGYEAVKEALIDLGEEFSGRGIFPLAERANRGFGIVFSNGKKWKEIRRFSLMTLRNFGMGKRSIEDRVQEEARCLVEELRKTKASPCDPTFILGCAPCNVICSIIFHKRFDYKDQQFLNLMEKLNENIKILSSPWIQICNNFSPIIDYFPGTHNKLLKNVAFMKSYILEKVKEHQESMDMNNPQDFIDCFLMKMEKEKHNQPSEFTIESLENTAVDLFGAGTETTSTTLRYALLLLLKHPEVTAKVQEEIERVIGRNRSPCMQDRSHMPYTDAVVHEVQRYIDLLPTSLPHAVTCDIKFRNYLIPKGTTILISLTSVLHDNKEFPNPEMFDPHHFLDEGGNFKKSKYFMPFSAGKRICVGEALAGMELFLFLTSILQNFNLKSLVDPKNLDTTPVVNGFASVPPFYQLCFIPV
CYP2C19 act: cytochrome P450 2C19 (human) activation | recombinant CYP2C19, luciferin-H EGE luminescence; stronger effect = higher value; 0 = fully inhibited enzyme, 1 = untreated enzyme | 96,000 tested, under 10 active | AID 1025 | activation factor at 5 µM | P33261;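 active = activation factor of at least 2 at 5 µM in the primary screen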;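 also: 0 = wells with 2.5 mM tranylcypromine and 1 = vehicle-only wells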
CYP2C9 activ: increases human cytochrome P450 2C9 activity; recombinant CYP2C9, luciferin-H conversion, luminescence; stronger effect = higher value; factor 1 = untreated enzyme, 0 = blocked; activation factor at 5 µM; 96,000 compounds, 1.4% hits;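 active = activation factor of 2 or more for CYP2C9 at a 5 µM dose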;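 also: 0 = sulfaphenazole-blocked wells and 1 = vehicle-only wells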
CYP2C19 inhib: inhibitors of human CYP2C19; inhibition, % at 5 µM; P33261; CYP2C19 Supersomes, luciferin-H EGE luminescence, 30 min; AID 778; 96,000 compounds, 21% hits;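 active = CYP2C19 inhibition above a set limit at 5 µM in the primary screen, cut at about 50% in these data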;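 also: plate controls were negative control wells for no effect and 2.5 mM tranylcypromine positive control for full effect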
PLAP activator: human PLAP activation; P05187; activation fold at 20 µM; 96,000 compounds, 1.2% hits; AID 696; purified PLAP enzyme, luminescent substrate read-out; stronger effect = higher value; in the data active = activation fold above about 2
Active calls of the source: *. An excerpt weighted towards active compounds, which were near 31% of everything screened.

SMILES | CYP2C9 inh | CYP2C19 act | CYP2C9 activ | CYP2C19 inhib | PLAP activator
Cc1ccc(-c2nc3ccccc3[nH]2)cc1NC(=O)c1ccco1 | 35.3 | 0.8 | 0.6 | 18.9 | 1.2
O=C(CCCC(=O)OCC(Cl)=C(Cl)Cl)Nc1cccc(F)c1 | -2.5 | 0.7 | 1 | 26.8 | 1
Cc1cc(C)cc(C(=O)N2CC(C)OC(C)C2)c1 (stereo unspecified) | 88.3* | 1 | 0.1 | 0.1 | 1
O=[N+]([O-])c1ccc(Oc2ccc(F)cc2)c2ccncc12 | 49.8 | 0.2 | 0.5 | 83.5* | 0.7
CCOC(=O)c1c(NC(=O)C2COc3ccccc3O2)sc(C(C)=O)c1C (stereo unspecified) | 45.8 | 0.8 | 0.5 | 21.9 | 0.7
COc1cc(/C=C/C(=O)Nc2ccccc2C(F)(F)F)cc(OC)c1OC | 6.4 | 0.9 | 0.9 | 9.8 | 1
COc1cccc(/C=N/NC(=O)c2ccc(-c3ccccc3)cc2)c1O | 3.9 | 1 | 1 | -4.3 | 2.1*
CC(C)n1cc(/C=C(\C#N)S(=O)(=O)c2ccccc2)c2ccccc21 | 69.6* | 0.6 | 0.3 | 37.3 | 1.1
Cc1cc(Cl)ccc1OCCCC(=O)N1CCN(C(=O)c2ccco2)CC1 | 27.3 | 0.4 | 0.7 | 64.6* | 1.7
Nn1c(SCC(=O)Nc2ccc(F)cc2)nnc1C1CCCCC1 | 4.6 | 1 | 1 | -2.4 | 0.7
O=C(Cc1ccccc1)NC(=S)Nc1cccc(C(F)(F)F)c1 | 13.1 | 1 | 0.9 | 2.4 | 0.9
Cc1nc(CCNC(=O)c2ccccc2)cs1 | 12.9 | 0.6 | 0.9 | 43.8 | 1
O=S(=O)(NCCc1ccncc1)c1cc(Br)ccc1F | 51.2* | 0.1 | 0.5 | 88.6* | 0.8
CC1CCC2C(C1)c1sc(=O)[nH]c1SC2(C)C (stereo unspecified) | 5.8 | 1 | 0.9 | 4.2 | 1.2
CC(C)(C)n1nnnc1C(c1ccccc1F)N(Cc1ccco1)CC1CCCO1 (stereo unspecified) | 70.7* | 0.7 | 0.3 | 30.1 | 1.7
Cc1ccc(-n2nnnc2SCC(=O)Nc2ccc3c(c2)COC3=O)cc1C | -2.6 | 0.8 | 1 | 20.2 | 0.7
COc1ccc(Cn2nnnc2C(c2cccs2)N2CCSCC2)cc1 (stereo unspecified) | 58.6* | 0.2 | 0.4 | 82.6* | 0.8
COc1ccc(OC)c(-c2cn(S(=O)(=O)c3ccccc3)nc2N)c1 | 30.9 | 0.8 | 0.7 | 22.0 | 0.9
Cc1cc2c(C)cc(=O)oc2c2c1NCCC2 | -210.0 | 0.8 | 3.1* | 16.0 | 1.1
COCc1[nH]nc2c1C(c1ccccc1F)C(C#N)=C(N)O2 (stereo unspecified) | -4.8 | 0.9 | 1 | 12.9 | 0.9
O=c1[nH]c(=O)n(C2CCCO2)cc1Br (stereo unspecified) | 2.3 | 1 | 1 | -2.4 | 0.9
Cc1ccc(C(=O)NCC2CCCO2)cc1N1CCCC1=O (stereo unspecified) | -5.9 | 1 | 1.1 | -4.3 | 1.1
Cc1ccc(NC(=O)C2CCCN(S(=O)(=O)c3cnc[nH]3)C2)cc1C (stereo unspecified) | 86.0* | 0.1 | 0.1 | 90.5* | 1.6
Cc1cc(C)cc(NC(=O)CSc2nnc(-c3ccccc3)n2N)c1 | -3.3 | 0.9 | 1 | 7.0 | 1.1
CC(C)CN(C(=O)CSc1nnc2c(Cl)cc(C(F)(F)F)cn12)C1CCS(=O)(=O)C1 (stereo unspecified) | -16.7 | 0.9 | 1.2 | 5.3 | 1.2
SMILES | CYP2C9 inh | CYP2C19 act | CYP2C9 activ | CYP2C19 inhib | PLAP activator
O=C(CSc1nnc(-c2ccc(Cl)cc2)n1Cc1ccco1)Nc1ccc2c(c1)OCCO2 | 23.9 | 0.7 | 0.8 | 27.0 | 0.8
COc1ccc(O)c(-c2cc(-c3cccc(Br)c3)n[nH]2)c1 | 61.4* | 0.9 | 0.4 | 5.4 | 1.7
O=c1c2ccsc2ncn1Cc1cccc(C(F)(F)F)c1 | 53.4* | 0.6 | 0.5 | 35.1 | 1
CCOc1ccc(NC(=O)C2=C(C)C(=O)OC23CCC(C)CC3)cc1 (stereo unspecified) | 69.3* | 0.1 | 0.3 | 89.7* | 1.5
COc1ccc(NC(=O)Cn2c(=O)sc3ccccc32)cc1 | 16.7 | 0.5 | 0.8 | 46.3 | 1
COc1ccc(CCCc2nnc(SCC(=O)Nc3cc(C)ccc3C)o2)cc1 | 63.2* | 0.5 | 0.4 | 46.5 | 0.9
CCN(CC)C(=O)c1cc2cc(Br)ccc2oc1=O | -71.2 | 0.9 | 1.7 | 14.2 | 1
Cn1c(SCC(=O)C(C)(C)C)nnc1-c1cccnc1 | -11.3 | 1.1 | 1.1 | -11.7 | 1
O=C(c1ccc(Cl)c(Cl)c1)c1cc(-c2ccccn2)c(N2CCOCC2)s1 | 65.3* | 0.7 | 0.3 | 29.5 | 1.1
O=C(COC(=O)c1cccnc1Nc1cccc(C(F)(F)F)c1)NCc1ccc2c(c1)OCO2 | -1.5 | 1.1 | 1 | -8.3 | 1
Cc1ccccc1NC(=O)c1cc(S(=O)(=O)N2CCCCC2)cs1 | 51.1* | 0.7 | 0.5 | 34.4 | 1
OC(Cn1nnc2ccccc21)Cn1c(C(F)(F)F)nc2ccccc21 (stereo unspecified) | 57.3* | 0.7 | 0.4 | 34.9 | 1
COCCNC(=O)CN(C(=O)CCC(=O)Nc1cc(C)on1)c1ccccc1C | 24.7 | 0.9 | 0.8 | 10.3 | 1
CC[C@@H](C)[C@H](NC(=O)OC(C)(C)C)c1nnc(S(=O)(=O)Cc2cc(C)ccc2C)o1 | 41.0 | 0.8 | 0.6 | 21.0 | 1.1
NC(=O)Cc1cn(-c2ncc(C(F)(F)F)cc2Cl)c2ccccc12 | 48.9 | 0.5 | 0.5 | 47.9 | 1.2
CC1CCc2nn(CC(=O)N3CCc4ccccc43)cc2C1 (stereo unspecified) | 22.9 | 0.7 | 0.8 | 25.6 | 1.2
Cc1ccc(S(=O)(=O)NCC(=O)OC(C(=O)c2ccccc2)c2ccccc2)cc1 (stereo unspecified) | 56.6* | 0.5 | 0.4 | 47.2 | 1.1
Cc1ccccc1CS(=O)(=O)c1snnc1C | -1.1 | 0.5 | 1 | 54.7* | 1
Cc1cc(S(=O)(=O)NCCN2CCOCC2)c(C)s1 | -9.5 | 0.7 | 1.1 | 33.8 | 1.3
COc1cccc(N2C(=O)CC(N3CCc4ccccc43)C2=O)c1 (stereo unspecified) | -43.0 | 0.2 | 1.4 | 82.8* | 1.3
Nc1c(-c2ccccc2)n[nH]c1-c1ccccc1 | 40.5 | 0.3 | 0.6 | 75.0* | 0.8
CCCc1cc(=O)n2c([nH]c3ccccc32)c1C#N | 56.4* | 1 | 0.4 | -2.5 | 0.9
O=S(=O)(c1cc(Cl)ccc1Cl)N1CC2CCCN2c2ccc(C(F)(F)F)cc21 (stereo unspecified) | 81.5* | 0.8 | 0.2 | 17.3 | 0.9
CC1CCc2c(C(=O)Oc3cccc(-n4cnnn4)c3)csc2C1 (stereo unspecified) | -9.2 | 1 | 1.1 | 2.0 | 1.1
CC1CCN(S(=O)(=O)c2ccc(Cl)cc2)CC1 | 2.2 | 0.6 | 1 | 44.5 | 1
SMILES | CYP2C9 inh | CYP2C19 act | CYP2C9 activ | CYP2C19 inhib | PLAP activator
CCOCCN1CCN(c2c3c(nc4cc(-c5ccc(F)cc5)nn24)CCC3)CC1 | 50.5* | 0.9 | 0.5 | 13.8 | 1.4
COc1ccccc1OCC(=O)Nc1cccc(C(=O)N2CCOCC2)c1 | 16.8 | 1 | 0.8 | -0.8 | 1.4
Cc1cc(C)c2[nH]c(=O)c(CN(Cc3ccc4c(c3)OCO4)Cc3nnnn3C3CCCC3)cc2c1 | 90.8* | 0.2 | 0.1 | 84.4* | 1.6
Cc1ccc(C)n1NC(=O)c1ccc(O)cc1 | 31.5 | 1 | 0.7 | 2.3 | 1.6
COc1ccc(C2c3c(oc4ccc(C)cc4c3=O)C(=O)N2c2cc(C)ccn2)cc1OC (stereo unspecified) | 63.5* | 0.9 | 0.4 | 7.8 | 1.4
O=C(CCCCCn1c(=O)[nH]c2ccsc2c1=O)NCc1ccc(F)cc1 | 87.7* | 0.6 | 0.1 | 35.1 | 0.9
COc1ccc(OC)c(CCNC(=O)CC2Oc3ccccc3NC2=O)c1 (stereo unspecified) | -8.2 | 0.5 | 1.1 | 50.1* | 0.9
Cc1nn(C(=O)Cn2ccc([N+](=O)[O-])n2)c(C)c1Br | 5.6 | 0.9 | 0.9 | 11.0 | 1
